Screening data: PubChem BioAssay, National Center for Advancing Translational Sciences (NCATS)
Hits are enriched below; roughly 2.9% of the tested compounds scored in any of these assays.
DRV1 agonist = GPR32 (DRV1) agonism, beta-arrestin recruitment; O75388; activation, % at 76.9 µM; hit rate 2.5% among 48,000; AID 1346428; CHO-K1 GPR32 beta-arrestin PathHunter luminescence, 90 min; zero percent set by DMSO-only wells;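 active = activation of at least 60% and not above a set upper limit, about 1 call in 100 departs from these limits; inconclusive = activation of 40% to 60%, or above that upper limit; inactive = activation under 40%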; note: 0% is about no effect
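Using DMSO wells as EC0, agonist-induced signal was taken as chemiluminescence from beta-Gal reconstituted upon beta-arrestin recruitment to GPR32 in CHO-K1 cells after 90 min compound treatment.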
TSG101-PTAP inh = blocks PTAP binding to human TSG101, validation. 44,000 tested, under 10 active. Potency, µM (highest dose often 115 µM), actives largely listed as inhibitors. Fluorescence polarization, FITC-PTAP peptide/Tsg101, 20 min. AID 1347069; note: potency is the fitted concentration of half-maximal effect; 0% is about no effect
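Fluorescence polarization binding of Tsg101 binding domain (10 uM final) to FITC-labeled PTAP-motif peptide (50 nM final) in HEPES pH 7.5/NaCl/Tween 20/EDTA/TCEP buffer; 20 min at r.t. Actives by curve class, <25 µM, efficacy <60% inhibition.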
B2AR arrestin ag = agonists recruiting beta-arrestin to human beta2-adrenergic receptor. P07550. HTLA Tango cells, beta-arrestin recruitment, luciferase luminescence, 18 h. Potency, µM (top dose mostly 46.1 µM), most hits filed as activators. 44,000 tested, under 10 active. AID 1347077;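 note: potency is the fitted concentration of half-maximal effect; 0% = DMSO and full agonism = EC100 isoproterenol or metaproterenol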
Target sequence (P07550 whole entry, looked up): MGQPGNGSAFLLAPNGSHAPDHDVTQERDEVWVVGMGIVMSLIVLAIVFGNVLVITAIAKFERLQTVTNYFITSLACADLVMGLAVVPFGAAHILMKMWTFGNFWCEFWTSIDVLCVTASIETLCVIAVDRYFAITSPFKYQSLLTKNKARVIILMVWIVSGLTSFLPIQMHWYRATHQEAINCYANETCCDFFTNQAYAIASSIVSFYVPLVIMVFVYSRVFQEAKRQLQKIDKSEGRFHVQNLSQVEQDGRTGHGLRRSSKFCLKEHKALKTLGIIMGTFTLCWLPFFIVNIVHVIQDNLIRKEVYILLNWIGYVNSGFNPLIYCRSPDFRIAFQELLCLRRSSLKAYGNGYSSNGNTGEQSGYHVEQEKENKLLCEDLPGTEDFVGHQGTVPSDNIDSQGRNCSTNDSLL
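Receptor–beta-arrestin recruitment read by tTA-responsive luciferase: compound titrations (up to 46 µM) incubated 18 h with Tango cells, then luminescent substrate 15 min at room temperature. Concentration-response fits classified by r2, efficacy and activity.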
GALC G270D up = galactocerebrosidase G270D activity enhancement, cell-based; P54803; hit rate 0.1% among 45,000; Potency, µM (series often up to 57.5 µM), usual class: activators; 145M-Twi-hGALC-G270D cells (Twitcher mouse brain line with human GALC G270D), HMU-beta-Gal fluorescence, 48 h; AID 1159614; note: potency is the fitted concentration of half-maximal effect; 0% is about no effect; nearly all actives have a fitted effect of over 65% in size
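Mutant human GALC (G270D), stably expressed in a Twitcher mouse brain cell line lacking endogenous GALC, is measured in live-treated cells via 6-hexadecanoylamino-4-methylumbelliferyl-β-galactoside hydrolysis (0.1 mM final, pH 5.2) with fluorescent detection.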
* = called active by the depositor; i = inactive; ? = inconclusive; · = not tested or not shown; ! = repeats disagree. Unless noted, calls come from the whole dose curve; as a rule, active = well fitted curve in the direction sought with a large enough effect; inconclusive = small, poorly fitted or top-dose-only effect, or another doubt; inactive = no such curve, though single readings can be large; an effect the other way counts as inactive or inconclusive.

SMILES	DRV1 agonist	TSG101-PTAP inh	B2AR arrestin ag	GALC G270D up
CCN(CCCNC(=O)c1cc2c(=O)n(C)c3ccccc3c2s1)c1ccccc1	70.3*	i	i	i
CCOC(=O)c1noc2ncn(CC(=O)Nc3cccc(Cl)c3)c(=O)c12	14.1	i	i	i
CCCCC/C(C=O)=C\c1ccccc1	0.0	·	·	i
COc1cc2nc(Nc3ccc(C)c(C)c3)nc(N)c2cc1OC	82.9*	i	i	i
Cc1ccc(CCNC(=O)c2cc3ccccn3n2)cc1	111.0*	i	i	·
COc1cc(NC(=O)CC2C(=O)OCCN2Cc2ccccc2)cc(OC)c1 (centres undefined)	-3.2	i	i	i
Cc1ccc(CN(C(=O)COc2ccc(F)cc2)C2CCS(=O)(=O)C2)o1 (centres undefined)	-11.9	i	i	i
O=C(CC1Nc2cccc3cccc(c23)NC1=O)Nc1ccc(F)cc1 (centres undefined)	64.2*	i	i	i
CC(C)(C)OC(=O)N1CCC(c2c(C(=O)N3CCCCC3)cnn2-c2cccc(F)c2)CC1	2.2	i	i	10µM*
CSc1ccc(CCNC(=O)c2cc3n(n2)CCCN(Cc2ccc(C)cc2)C3=O)cc1	12.9	i	i	i
COc1cc(OC)c(C(=O)NCc2nc(-c3ccccc3)no2)cc1OC	70.7*	i	i	i
COc1cc(NC(=O)CCS(=O)(=O)c2ccc3c(c2)CC(=O)N3C)cc(OC)c1OC	-7.2	i	i	i
COC(=O)c1cc(Cl)ccc1NS(=O)(=O)C(F)(F)F	-4.1	·	·	i
CN(C)CCOC(c1ccccc1)c1ccc(Br)cc1 (centres undefined)	15.2	·	·	i
COc1ccc(-c2nnc(SCC(=O)N3CCC(C)CC3)o2)cc1	78.0*	i	i	i
O=S(=O)(Nc1nc2n(n1)C(c1ccc(F)cc1)C=C(c1ccccc1)N2)c1ccccc1 (centres undefined)	96.0*	i	i	i
CCOC(=O)c1c(NC(=O)/C=C/c2ccc(Cl)cc2)sc2c1CCC(C)C2 (centres undefined)	79.4*	i	i	i
COc1cc(C2Nc3ccccc3-c3nnc(SCc4ccc(Cl)cc4)nc3O2)ccc1OCC(=O)O (centres undefined)	?	i	i	i
O=C(c1ccc(F)cc1)C1CCN(CCn2c(=S)[nH]c3ccccc3c2=O)CC1	68.0*	·	·	i
O=C1OC2(c3ccccc31)c1cc(Br)c(O)c(Br)c1Oc1c2cc(Br)c(O)c1Br	68.3*	·	·	i
Cc1ccc(C(=O)C(=O)O)cc1C	3.9	·	·	i
CCn1c(=O)cc(OCC(=O)N2CCN(c3ccc(C(C)=O)cc3)CC2)c2ccccc21	13.8	i	i	i
O=C(Nc1cc(-c2nc3ccccc3o2)ccc1Cl)c1sc2c([N+](=O)[O-])cccc2c1Cl	2.1	i	i	i
COc1ccc(CCNC(=O)Cn2nc(C)c3c(C)n(-c4ccc(C)cc4)nc3c2=O)c(OC)c1	-2.9	i	i	i
O=P(O)(O)OCC(O)CO (centres undefined)	2.6	·	·	i
SMILES	DRV1 agonist	TSG101-PTAP inh	B2AR arrestin ag	GALC G270D up
CCN(CC)CC(=O)Oc1ccc(NC(C)=O)cc1	0.2	·	·	i
CO[C@@H]1[C@@H](OC)[C@H](C)[C@@](O)(CC(=O)O)O[C@H]1[C@H](C)[C@H]1O[C@@]2(CC[C@@](C)([C@H]3CC[C@@](C)([C@@H]4O[C@@H]([C@H]5O[C@](C)(O)[C@H](C)C[C@@H]5C)C[C@@H]4OC4C[C@H](OC)[C@@H](OC)[C@H](C)O4)O3)O2)C[C@H](O)[C@H]1C (some centres undefined)	?	·	·	i
Cc1ccc(CSc2nc3ccc(NC(=O)COc4ccc(F)cc4)cc3s2)cc1	88.2*	i	i	i
CCOC(=O)C(CC)Sc1nnc2[nH]c(=O)cc(C)n12 (centres undefined)	4.3	i	i	i
OCCN1CCN(CC/C=C2/c3ccccc3Sc3ccc(C(F)(F)F)cc32)CC1	61.7*!	·	·	i
CCOc1cccc(NC(=O)C2CC(=O)N(CC)C(=Nc3ccc(F)cc3)S2)c1 (centres undefined)	80.5*	i	i	i
CC1CCc2c(sc(NC(=O)C3c4ccccc4Oc4ccccc43)c2C#N)C1 (centres undefined)	-6.5	i	i	i
O=C(CC(c1ccccc1)c1cc(Br)ccc1O)NCC1(c2ccccc2)CCCC1 (centres undefined)	108.1*	i	i	·
CCc1ccc(CNC(=O)CSc2cc(=O)n(CC)c3ccccc23)cc1	60.5*	i	i	i
Cc1noc(C)c1S(=O)(=O)Nc1ccc(C(=O)Nc2ccc(Br)cc2)cc1	95.4*	i	i	i
CCNC(=O)c1c(NC(=O)Cc2coc3ccc(CC)cc23)sc2c1CCCC2	-1.6	i	i	i
CO[C@@]1(NC(=O)CSCC#N)C(=O)N2C(C(=O)O)=C(CSc3nnnn3C)CS[C@@H]21	64.0*!	·	·	i
CCc1ccc(/C=C2/SC(=S)NC2=O)cc1	6.9	·	·	·
Cc1ccc(Cn2c(CO)cnc2SCC(=O)NCc2ccccc2Cl)cc1	2.7	i	i	·
O=C(NCc1ccc(Cl)cc1Cl)c1cccc(N2CCCS2(=O)=O)c1	61.7*	i	i	i
COc1cc(S(N)(=O)=O)cc(C(=O)O)c1OC	-5.2	·	·	i
CC(C(=O)NCc1cccc(Br)c1)n1ncn2cccc2c1=O (centres undefined)	-18.9	i	i	i
COc1ccc(-c2ccc3c(N)c(C(=O)Nc4ccc(C)cc4C)sc3n2)cc1OC	20.8	i	i	i
O=C(Nc1cccc(C(F)(F)F)c1)c1cc(-c2ccc3c(c2)OCCO3)on1	94.0*	i	i	i
COc1ccc(OCCn2c(NC(=O)c3ccc(OC)cc3)nc3ccccc32)cc1	62.8*	i	i	i
CCOc1ccc(NC(=O)c2nc(S(=O)(=O)Cc3ccccc3F)ncc2Cl)cc1	-25.3	i	i	i
O=C(O)COc1ccccc1C1Nc2ccccc2-c2nnc(SCc3ccc(Cl)cc3)nc2O1 (centres undefined)	107.9*	i	i	i
CC(=O)Nc1cccc(-c2nnc(SCC(=O)c3ccc([N+](=O)[O-])cc3)o2)c1	?	i	i	i
O=S(=O)(c1ccccc1)n1nc(-c2ccc(Cl)cc2)nc1NCc1ccc(F)cc1	71.6*	i	i	i
COc1ccccc1CNC(=O)C(C)n1c(=O)cc(C(F)(F)F)c2c(C)nn(C)c21 (centres undefined)	0.0	i	i	i
N#C/C(=C\c1ccc(-c2cc(Cl)ccc2Cl)o1)C(=O)Nc1ccccc1C(=O)O	111.3*	i	i	i
